From PubChem BioAssay
Calls of active or inactive are those of the source.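 Rule for the calls, unless noted: active = visual image review flags a hit and inhibition of aggregation exceeds 20%; inconclusive = visual hit but inhibition at or below 20%; inactive = no hit on visual image review.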

System: not listed separately
Assay: inhibitors of TNFa-induced NFkB p65 translocation, primary screen, imaging, HUVEC, MLSMR starter and 10KST1 sets (AID 438;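 active = inhibition above 20% together with a positive visual image hit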;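 note: compound added about 3h40 before a 20 min TNFalpha stimulation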;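 for inhibition: signal is the nuclear over cytoplasmic p65 intensity ratio per well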)
Conditions: HUVEC TNFa-induced p65 nuclear translocation; cell count: measured here: nuclei count (cytotoxicity indicator), at 2.08 µM; inhibition: at 2 µM, stronger effect = higher value, 0% TNFa-plus-vehicle, 100% no-TNFa wells

Compound	inhibition	cell count
O=c1c2ccccc2[nH]c(=S)n1CCN1CCC(=C(c2ccc(F)cc2)c2ccc(F)cc2)CC1	-12.2% (inactive)	603
O=C(C1CCN(c2nnc(-n3cccc3)s2)CC1)N1CCc2ccccc2C1	-5% (inactive)	479
COc1ccccc1-n1cnc2cc(NS(=O)(=O)c3ccccc3)ccc21	-12.5% (inactive)	720

System: not listed separately
Assay: inhibitors of mutant huntingtin aggregation, primary screen, imaging, exon1htt(103Q)mCFP cells, high-content imaging (AID 483);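 note: compound exposure lasted 3 days before fixation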;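 for nuclei count: percent of the per-plate median nuclei count of sample wells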
Conditions: exon1htt(103Q)mCFP cell line, aggregate imaging, at 2 µM; inhibition of aggregation: stronger effect = higher value; nuclei count: measured here: cell count, toxicity

Compound	nuclei count	inhibition of aggregation
O=c1c2ccccc2[nH]c(=S)n1CCN1CCC(=C(c2ccc(F)cc2)c2ccc(F)cc2)CC1	92.5%	12% (inactive)
O=C(C1CCN(c2nnc(-n3cccc3)s2)CC1)N1CCc2ccccc2C1	65.3%	-15.5% (inactive)
COc1ccccc1-n1cnc2cc(NS(=O)(=O)c3ccccc3)ccc21	90.2%	1.2% (inactive)

System: not listed separately
Assay: inhibitors of E-selectin induction by TNFa, primary screen, imaging, HUVEC, immunofluorescence, MLSMR starter and 10KST1 sets (AID 487;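 active = visually confirmed hit in the image check and inhibition above 20%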;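 for inhibition: signal is fraction of cell area covered by stained E-selectin grains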;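 for nuclei count: 100% = median nuclei count of all wells on the same plate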)
Conditions: HUVEC TNFalpha-induced E-selectin immunofluorescence imaging, at 2 µM; inhibition: stronger effect = higher value; nuclei count: measured here: cell number, toxicity

Compound	inhibition	nuclei count
O=c1c2ccccc2[nH]c(=S)n1CCN1CCC(=C(c2ccc(F)cc2)c2ccc(F)cc2)CC1	-105% (inactive)	132%
O=C(C1CCN(c2nnc(-n3cccc3)s2)CC1)N1CCc2ccccc2C1	-9.9% (inactive)	104%
COc1ccccc1-n1cnc2cc(NS(=O)(=O)c3ccccc3)ccc21	-14.6% (inactive)	108%

Target: Voltage-gated potassium channel subunit beta-2 (Rattus norvegicus) (UniProt P62483)
Sequence (P62483 whole entry, looked up): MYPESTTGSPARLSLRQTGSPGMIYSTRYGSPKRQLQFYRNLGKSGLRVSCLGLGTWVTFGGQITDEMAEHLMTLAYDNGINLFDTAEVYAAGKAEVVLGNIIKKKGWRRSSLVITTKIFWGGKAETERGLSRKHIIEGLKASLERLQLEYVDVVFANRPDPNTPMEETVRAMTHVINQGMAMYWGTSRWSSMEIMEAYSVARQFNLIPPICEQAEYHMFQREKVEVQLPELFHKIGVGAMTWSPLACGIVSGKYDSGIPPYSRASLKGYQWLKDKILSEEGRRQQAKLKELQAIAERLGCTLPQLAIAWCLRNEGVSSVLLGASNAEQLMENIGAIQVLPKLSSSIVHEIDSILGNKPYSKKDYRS
Assay: KvBeta enzyme negative modulators, primary screen, biochemical, NADPH fluorescence (AID 622;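 active = fluorescence slope higher than the sample average by over 3 SD, cut at about -0.22 in these data, passing the limit was not always enough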;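 note: slope of raw intensity against log time taken from 70 to 1610 s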)
Conditions: recombinant KvBeta, 4-cyanobenzaldehyde reduction, at 10 µM, stronger effect = higher value

Compound	fluorescence slope
O=c1c2ccccc2[nH]c(=S)n1CCN1CCC(=C(c2ccc(F)cc2)c2ccc(F)cc2)CC1	-0.452 (inactive)
O=C(C1CCN(c2nnc(-n3cccc3)s2)CC1)N1CCc2ccccc2C1	-0.605 (inactive)
COc1ccccc1-n1cnc2cc(NS(=O)(=O)c3ccccc3)ccc21	-0.46 (inactive)

Target: Voltage-gated potassium channel subunit beta-2 (Rattus norvegicus) (UniProt P62483)
Assay: KvBeta positive modulators, primary screen, biochemical, NADPH fluorescence (AID 623;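 active = NADPH fluorescence slope more negative than the mean of all samples by about 3 SD, 99.7% confidence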;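 note: fluorescence intensity change per second fitted from 20 to 320 s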)
Conditions: Recombinant KvBeta, NADPH fluorescence decrease slope, 10 min; at 10 µM; stronger effect = lower value

Compound	NADPH fluorescence slope
O=c1c2ccccc2[nH]c(=S)n1CCN1CCC(=C(c2ccc(F)cc2)c2ccc(F)cc2)CC1	-0.000101 (inactive)
O=C(C1CCN(c2nnc(-n3cccc3)s2)CC1)N1CCc2ccccc2C1	-3.9e-05 (inactive)
COc1ccccc1-n1cnc2cc(NS(=O)(=O)c3ccccc3)ccc21	-1.9e-05 (inactive)

Target: Alpha-2C adrenergic receptor (Homo sapiens) (UniProt P18825)
Sequence (P18825 whole entry, looked up): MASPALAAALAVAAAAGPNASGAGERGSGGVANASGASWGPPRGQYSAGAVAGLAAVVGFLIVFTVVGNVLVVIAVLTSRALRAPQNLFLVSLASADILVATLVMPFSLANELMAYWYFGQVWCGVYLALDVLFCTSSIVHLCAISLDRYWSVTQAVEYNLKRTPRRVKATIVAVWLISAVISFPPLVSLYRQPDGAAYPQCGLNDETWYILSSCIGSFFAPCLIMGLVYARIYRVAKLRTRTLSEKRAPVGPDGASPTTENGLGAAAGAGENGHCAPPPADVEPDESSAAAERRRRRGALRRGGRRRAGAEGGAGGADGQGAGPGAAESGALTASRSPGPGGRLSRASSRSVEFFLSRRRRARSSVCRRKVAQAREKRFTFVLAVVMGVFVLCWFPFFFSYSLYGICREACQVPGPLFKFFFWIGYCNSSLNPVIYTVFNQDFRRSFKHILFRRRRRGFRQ
Assay: modulators of alpha2C/GIRK thallium flux, primary screen, cell-based, HEK293 alpha2C/GIRK1/2 (AID 624;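 active = fluorescence slope after compound addition differing from the mean of all screened samples at 99.7% confidence, in either direction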;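 note: slope of fluorescence ratio to pre-addition baseline per second over 15 to 24 s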)
Conditions: thallium flux BTC fluorescence, at 10 µM, actives lie on both sides

Compound	slope
O=c1c2ccccc2[nH]c(=S)n1CCN1CCC(=C(c2ccc(F)cc2)c2ccc(F)cc2)CC1	0.00649 (inactive)
O=C(C1CCN(c2nnc(-n3cccc3)s2)CC1)N1CCc2ccccc2C1	0.00552 (inactive)
COc1ccccc1-n1cnc2cc(NS(=O)(=O)c3ccccc3)ccc21	0.00351 (inactive)
